PubChem BioAssay AID1159580 (chemical genetic matrix, 2015)
Out of some 5,500 compounds screened, about 2,000 (36%) were called active. Inconclusive results (about 18%) are left out. Cut-off read from the data, not from the text of the source: active = normalized growth mostly below about 0.91 (no sharp cut-off); inconclusive = no clear call, values can overlap the other calls; inactive = mostly above about 0.92. This is one part of the list.

Assay: chemical genetic growth profiling, strain panel (AID 1159580);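 note: tested at 20 µM; growth read once vehicle control cultures reached saturation at 30 °C; 1 = growth at the plate median or of vehicle wells; lower values mean less growth of the strain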
Settings: growth OD

Measured: normalized growth

COc1cc2c(cc1OC)[C@@H]1C(=O)c3ccc4c(c3O[C@@H]1CO2)C=CC(C)(C)O4
inactive: S. cerevisiae deletion strains, locus YKL009W, strain mrt4, active compounds read low 0.999 | S. cerevisiae deletion strains, locus YKL068W, active compounds read low 0.982 | S. cerevisiae deletion strains, locus YKL085W, strain MDH1 (second series), active compounds read low 0.967 | S. cerevisiae deletion strains, locus YKL085W, strain MDH1, active compounds read low 0.967 | S. cerevisiae deletion strains, locus YKL160W, strain elf1, active compounds read low 0.973 | S. cerevisiae deletion strains, locus YKL190W, strain CNB1, active compounds read low 0.986 | S. cerevisiae deletion strains, locus YKR001C, strain vps1, active compounds read low 0.934 | S. cerevisiae deletion strains, locus YKR026C, strain gcn3, active compounds read low 1.01 | S. cerevisiae deletion strains, locus YKR091W, strain srl3, active compounds read low 1 | S. cerevisiae deletion strains, locus YLL001W, strain dnm1, active compounds read low 0.992 | S. cerevisiae deletion strains, locus YLL026W, active compounds read low 1.01 | S. cerevisiae deletion strains, locus YLL041C, strain sdh2, active compounds read low 1.01 | S. cerevisiae deletion strains, locus YLR027C, strain aat2, active compounds read low 0.982 | S. cerevisiae deletion strains, locus YLR039C, strain RIC1, active compounds read low 0.891 | S. cerevisiae deletion strains, locus YLR058C, strain SHM2, active compounds read low 0.983 | S. cerevisiae deletion strains, locus YLR102C, strain apc9, active compounds read low 0.982 | S. cerevisiae deletion strains, locus YLR113W, strain HOG1, active compounds read low 0.898 | S. cerevisiae deletion strains, locus YLR221C, strain rsa3, active compounds read low 0.983 | S. cerevisiae deletion strains, locus YLR258W, strain gsy2, active compounds read low 0.994 | S. cerevisiae deletion strains, locus YLR262C, strain YPT6 (second series), active compounds read low 0.868 | S. cerevisiae deletion strains, locus YLR262C, strain YPT6, active compounds read low 0.916 | S. cerevisiae deletion strains, locus YLR268W, strain sec22, active compounds read low 0.97 | S. cerevisiae deletion strains, locus YLR320W, strain mms22, active compounds read low 0.89 | S. cerevisiae deletion strains, locus YLR330W, strain CHS5, active compounds read low 0.986 | S. cerevisiae deletion strains, locus YLR342W, strain FKS1 (second series), active compounds read low 0.943 | S. cerevisiae deletion strains, locus YLR342W, strain FKS1, active compounds read low 0.946 | S. cerevisiae deletion strains, locus YLR357W, strain rsc2, active compounds read low 0.992 | S. cerevisiae deletion strains, locus YLR370C, strain arc18, active compounds read low 1.01 | S. cerevisiae deletion strains, locus YLR371W, strain rom2, active compounds read low 0.961 | S. cerevisiae deletion strains, locus YLR384C, strain iki3, active compounds read low 1.03 | S. cerevisiae deletion strains, locus YLR418C, strain cdc73, active compounds read low 0.962 | S. cerevisiae deletion strains, locus YML016C, strain PPZ1, active compounds read low 0.981 | S. cerevisiae deletion strains, locus YML032C, strain rad52, active compounds read low 0.964 | S. cerevisiae deletion strains, locus YML120C, strain ndi1, active compounds read low 0.979 | S. cerevisiae deletion strains, locus YML124C, strain tub3, active compounds read low 0.982 | S. cerevisiae deletion strains, locus YMR058W, strain fet3, active compounds read low 0.978 | S. cerevisiae deletion strains, locus YMR078C, strain ctf18, active compounds read low 0.952 | S. cerevisiae deletion strains, locus YMR125W, strain sto1, active compounds read low 1.02 | S. cerevisiae deletion strains, locus YMR129W, active compounds read low 0.995 | S. cerevisiae deletion strains, locus YMR205C, strain PFK2, active compounds read low 0.92 | S. cerevisiae deletion strains, locus YMR223W, strain ubp8, active compounds read low 0.954 | S. cerevisiae deletion strains, locus YMR231W, strain pep5, active compounds read low 1.02 | S. cerevisiae deletion strains, locus YMR263W, strain SAP30, active compounds read low 1 | S. cerevisiae deletion strains, locus YMR307W, strain GAS1, active compounds read low 0.86 | S. cerevisiae deletion strains, locus YNL067W, strain RPL9B, active compounds read low 1.01 | S. cerevisiae deletion strains, locus YNL071W, strain lat1, active compounds read low 0.942 | S. cerevisiae deletion strains, locus YNL128W, strain TEP1, active compounds read low 0.995 | S. cerevisiae deletion strains, locus YNL153C, strain GIM3, active compounds read low 1.02 | S. cerevisiae deletion strains, locus YNL183C, strain NPR1, active compounds read low 0.896 | S. cerevisiae deletion strains, locus YNL209W, strain ssb2, active compounds read low 1.03 | S. cerevisiae deletion strains, locus YNL233W, strain BNI4, active compounds read low 1 | S. cerevisiae deletion strains, locus YNL248C, strain rpa49, active compounds read low 1.02 | S. cerevisiae deletion strains, locus YNL250W, strain rad50, active compounds read low 0.972 | S. cerevisiae deletion strains, locus YNL271C, strain bni1, active compounds read low 0.963 | S. cerevisiae deletion strains, locus YNL298W, strain CLA4, active compounds read low 0.984 | S. cerevisiae deletion strains, locus YNL307C, strain MCK1, active compounds read low 0.929 | S. cerevisiae deletion strains, locus YNL322C, strain KRE1 (second series), active compounds read low 1.02 | S. cerevisiae deletion strains, locus YNL322C, strain KRE1, active compounds read low 0.987 | S. cerevisiae deletion strains, locus YNR049C, strain mso1, active compounds read low 1.01 | S. cerevisiae deletion strains, locus YNR052C, strain pop2, active compounds read low 0.951 | S. cerevisiae deletion strains, locus YOL006C, strain TOP1, active compounds read low 0.908 | S. cerevisiae deletion strains, locus YOL012C, strain htz1 1.09 | S. cerevisiae deletion strains, locus YOL147C, strain pex11, active compounds read low 0.969 | S. cerevisiae deletion strains, locus YOR001W, strain rrp6, active compounds read low 0.997 | S. cerevisiae deletion strains, locus YOR061W, strain CKA2, active compounds read low 0.987 | S. cerevisiae deletion strains, locus YOR069W, strain VPS5, active compounds read low 0.985 | S. cerevisiae deletion strains, locus YOR070C, strain gyp1, active compounds read low 1.01 | S. cerevisiae deletion strains, locus YOR080W, strain dia2, active compounds read low 1.02 | S. cerevisiae deletion strains, locus YOR083W, strain WHI5, active compounds read low 0.943 | S. cerevisiae deletion strains, locus YOR106W, strain vam3, active compounds read low 0.98 | S. cerevisiae deletion strains, locus YOR136W, strain idh2, active compounds read low 0.983 | S. cerevisiae deletion strains, locus YOR144C, strain elg1, active compounds read low 0.979 | S. cerevisiae deletion strains, locus YOR184W, strain ser1, active compounds read low 0.899 | S. cerevisiae deletion strains, locus YOR231W, strain MKK1, active compounds read low 0.953 | S. cerevisiae deletion strains, locus YOR265W, strain rbl2, active compounds read low 1.01 | S. cerevisiae deletion strains, locus YOR270C, strain vph1, active compounds read low 0.922 | S. cerevisiae deletion strains, locus YOR290C, strain snf2, active compounds read low 1.01 | S. cerevisiae deletion strains, locus YOR316C, strain cot1, active compounds read low 0.966 | S. cerevisiae deletion strains, locus YPL051W, strain arl3, active compounds read low 0.973 | S. cerevisiae deletion strains, locus YPL055C, strain LGE1, active compounds read low 0.995 | S. cerevisiae deletion strains, locus YPL078C, strain atp4, active compounds read low 1.01 | S. cerevisiae deletion strains, locus YPL106C, strain sse1, active compounds read low 1.06 | S. cerevisiae deletion strains, locus YPL240C, strain hsp82, active compounds read low 1.04 | S. cerevisiae deletion strains, locus YPL241C, strain CIN2, active compounds read low 0.986 | S. cerevisiae deletion strains, locus YPL256C, strain CLN2, active compounds read low 0.928 | S. cerevisiae deletion strains, locus YPR119W, strain clb2, active compounds read low 0.983 | S. cerevisiae deletion strains, locus YPR141C, strain kar3, active compounds read low 0.95 | S. cerevisiae deletion strains, locus YPR163C, strain tif3, active compounds read low 0.975 | S. cerevisiae deletion strains, locus YPR167C, strain met16, active compounds read low 0.967 | S. cerevisiae deletion strains, strain wtn01, active compounds read low 0.971 | S. cerevisiae strains, strain wild type, active compounds read low 0.984
